Laboratory results from publication PMC4336329 (PLoS ONE, 2015).
In all, about 310,000 compounds went through this assay and about 14,000 (4.5%) showed an effect of 50% or more. The effect is printed as a negative number. The sample as a whole holds a higher share of strong results than the screen did. Where a SMILES comes first, the peptide text is derived from it. The star is where a group is joined. Boc = CC(C)(C)OC(=O)*

The compounds below were run against human ether-à-go-go-related gene (hERG) potassium channel (human, UniProt Q12809) (assay: primary screen, population patch clamp on CHO cells stably expressing hERG; higher = less effect of the substance).
Chain of human ether-à-go-go-related gene (hERG) potassium channel (Q12809 whole entry, looked up): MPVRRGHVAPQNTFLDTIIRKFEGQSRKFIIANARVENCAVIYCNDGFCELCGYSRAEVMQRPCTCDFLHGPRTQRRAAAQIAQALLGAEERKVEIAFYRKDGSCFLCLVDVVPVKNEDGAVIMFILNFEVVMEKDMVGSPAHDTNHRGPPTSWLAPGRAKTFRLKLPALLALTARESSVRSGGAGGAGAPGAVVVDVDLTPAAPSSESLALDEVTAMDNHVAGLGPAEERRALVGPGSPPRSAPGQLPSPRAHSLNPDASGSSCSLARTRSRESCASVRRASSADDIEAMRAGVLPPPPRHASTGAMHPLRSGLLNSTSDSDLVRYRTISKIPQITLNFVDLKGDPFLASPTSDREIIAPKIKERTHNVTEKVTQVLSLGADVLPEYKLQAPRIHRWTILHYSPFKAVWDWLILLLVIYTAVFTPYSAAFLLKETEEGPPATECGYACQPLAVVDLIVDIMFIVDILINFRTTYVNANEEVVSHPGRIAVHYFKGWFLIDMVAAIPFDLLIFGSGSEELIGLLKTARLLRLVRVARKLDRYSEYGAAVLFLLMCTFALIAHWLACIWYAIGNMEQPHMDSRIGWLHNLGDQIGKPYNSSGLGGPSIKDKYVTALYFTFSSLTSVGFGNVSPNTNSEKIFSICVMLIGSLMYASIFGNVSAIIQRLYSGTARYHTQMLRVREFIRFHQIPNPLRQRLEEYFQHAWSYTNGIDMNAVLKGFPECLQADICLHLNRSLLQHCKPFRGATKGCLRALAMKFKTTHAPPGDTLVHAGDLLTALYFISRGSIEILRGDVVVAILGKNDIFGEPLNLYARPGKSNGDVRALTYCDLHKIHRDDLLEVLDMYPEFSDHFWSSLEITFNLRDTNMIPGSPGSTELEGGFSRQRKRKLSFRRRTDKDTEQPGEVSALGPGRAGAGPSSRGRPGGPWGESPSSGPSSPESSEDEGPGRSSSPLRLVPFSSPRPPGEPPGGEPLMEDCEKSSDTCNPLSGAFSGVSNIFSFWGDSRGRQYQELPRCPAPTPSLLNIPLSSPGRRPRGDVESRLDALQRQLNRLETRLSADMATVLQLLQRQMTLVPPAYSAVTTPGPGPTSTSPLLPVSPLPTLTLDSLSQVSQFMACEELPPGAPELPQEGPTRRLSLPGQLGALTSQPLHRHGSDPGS
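Note: peak tail current of the secondary pulse compared with the same well before compound.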

Row | SMILES | hERG current change (%, negative = inhibition) at 10uM [%]
1 | CCOc1ccc(S(=O)(=O)N2CCN(CN3C(=O)CC4(CCCC4)C3=O)CC2)cc1 | -8.79
2 | CCCn1c2ccccc2c2cnn(CC(=O)N3CCOCC3)c(=O)c21 | -13.7
3 | CCn1cc(C(=O)N2CCN(Cc3ccc4c(c3)OCO4)CC2)c(=O)c2ccc(C)nc21 | -1.84
4 | COc1cc(C(C)=O)ccc1OCC(O)CN1CCN(c2ccccc2)CC1 (centres unmarked) | -31.5
5 | Cc1[nH][nH]c(=O)c1C(c1ccc(-c2cccc(C(=O)O)c2)o1)c1c(C)[nH][nH]c1=O | 19.2
6 | CCOc1ccc(/C=N/NC(=O)c2ccccc2O)cc1CN1CC2CC(C1)c1cccc(=O)n1C2 (centres unmarked) | -16.7
7 | O=C1Nc2ccc(Br)cc2C(c2ccccc2Cl)=NC1O (centres unmarked) | -48.6
8 | O=C(NCc1ccc2c(c1)OCO2)c1ccc(Br)cc1 | -19.8
9 | COc1ccc(N2CCN(CCNC(=O)CCN3C(=O)COc4ccccc43)CC2)cc1 | -47
10 | Cn1ccnc1C(O)c1ccc(OCc2ccccc2)cc1 (centres unmarked) | 4.19
11 | Cc1nc2ccccn2c1C(=O)Nc1ccc(Cl)cc1 | 1.65
12 | C(=N\Nc1nc(-c2ccccc2)cs1)/c1cccnc1 | -59.5
13 | Cc1nc(-n2nnc3cc(C)c(C)cc32)c2c3c(sc2n1)CCCC3 | -1.48
14 | Cc1cccc(CCNCc2cc3cccc(C)c3[nH]c2=O)c1 | -64.1
15 | O=C(NCc1ccco1)c1cc(-c2cccs2)nc2ccccc12 | -1.68
16 | COc1cc(C2C(C#N)=C(N)Oc3cc(O)ccc32)cc(OC)c1OC (centres unmarked) | 4.91
17 | N#CCN1C(=O)NC2(CCCc3sccc32)C1=O (centres unmarked) | 11.1
18 | COc1ccc(N2CC(C(=O)Nc3nc4ccc(S(C)(=O)=O)cc4s3)CC2=O)cc1 (centres unmarked) | 3.32
19 | CCOc1ccc2c(C)c(C(=O)O)oc2c1OCC | 16.5
20 | COc1ccc(Nc2nc(N)nc(CSC(=S)N3CCN(C)CC3)n2)cc1 | -12.5
21 | O=C1c2ccccc2C(=O)N1CCC(c1ccc(F)cc1)c1ccco1 (centres unmarked) | -6.1

Row | SMILES | hERG current change (%, negative = inhibition) at 10uM [%]
22 | CC(C)CN(C)Cc1c(C(=O)N2CCc3ccccc3C2)nc2ccc(Cl)cn12 | -53.2
23 | O=S(=O)(c1ccc(Br)s1)N1CCN(c2ccnc3cc(Cl)ccc23)CC1 | -14.8
24 | Cc1ccc(-c2cnn(-c3cccc([N+](=O)[O-])c3)c2N)cc1 | -24.1
25 | COc1cc(C(=O)O/N=C(\N)Cc2ccc([N+](=O)[O-])cc2)cc(OC)c1OC | -68.9
26 | Cc1ccc(NCC(=O)N=Nc2c(O)[nH]c3ccc([N+](=O)[O-])cc23)cc1 | -5.06
27 | CCN1CCN(c2ccc(S(=O)(=O)N3CCCCC3)cc2NC(=O)COc2ccc(F)cc2Cl)CC1 | -65.1
28 | O=C1C2CC=CCC2C(=O)N1c1nc2n(n1)C(c1ccccc1)CC(c1ccccc1)N2 (centres unmarked) | -52.6
29 | COc1cc(Nc2nc(SCC#N)nc3ccccc23)cc(OC)c1OC | -32
30 | CC1CC(C)CN(c2oc(-c3ccco3)nc2C#N)C1 (centres unmarked) | 0.193
31 | O=C(CCCC(=O)OCC(F)(F)C(F)F)Nc1ccccc1F | 14.8
32 | O=C1NC2(CCCCC2)C(=O)N1/N=C/c1ccc(O)cc1O | -16.7
33 | CCC1C2CC3C4N(C)c5ccccc5C45CC(C2C5O)N3[C@@H]1O (some centres unmarked) | -28.5
34 | CCCCCn1c(SCC2CCCO2)nc2cc(C(=O)N3CCC(C(N)=O)CC3)ccc2c1=O (centres unmarked) | -64.7
35 | O=C(NCCN1CCN(C(=O)c2ccc(F)cc2)CC1)c1ccc(F)cc1 | -70.1
36 | CCOc1ccc(N(CC(=O)Nc2c(C)n(C)n(-c3ccccc3)c2=O)S(=O)(=O)c2ccccc2)cc1 | -55.2
37 | CCN1C(=O)C(=Cc2ccc(C)s2)C(=O)N(CC)C1=S | 5.09
38 | CCOCC(=O)Nc1nnc(SCCOC)s1 | -0.419
39 | COc1ccc2[nH]c3c(=O)n(CCCN4CCOCC4)cnc3c2c1 | -3.86
40 | COc1ccc(Br)c(C(=O)Nc2ccc(F)cc2)c1 | -0.956
41 | COC(=O)C(Cc1ccccc1)NC(=O)C(CC(C)C)NC(=O)OC(C)(C)C (stereo not drawn) (Boc-Leu-Phe-OMe; configuration not given here) | 10.7
